Among the data in PubChem BioAssay (NCI) are growth values, retold here.

Some test systems named below: EKVX NSCLC; SN12C renal; UO-31 renal; TK-10 renal; ACHN renal; CAKI-1 renal; A498 renal; CCRF-CEM leukemia; MOLT-4 leukemia; SR leukemia; RPMI-8226 leukemia; OVCAR-8 ovarian; OVCAR-5 ovarian; OVCAR-4 ovarian; IGROV1 ovarian; OVCAR-3 ovarian; HS 578T breast; T-47D breast; SK-OV-3 ovarian; NCI/ADR-RES ovarian.
Common to all, as to assay: NCI-60 one-dose screen, 48 h (100 = growth as untreated, 0 = no growth, -100 = all killed)
Holding throughout (conditions): 10 µM unless noted

About 83,000 compounds went through this panel and 20% of them were active in at least one assay; those are over-represented in the sample as a whole.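 Negative percent growth values reflect cell death: -40 means 40% of the cells present at the start died, and -100 means all died.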 Values without a mark were called inactive. Activity calls are given as the source filed them. The calls were made as follows: active = growth percent below 10; inactive = the rest.

On to `CSc1ccc2c(c1)N(C(=O)/C(C#N)=C/c1c[nH]c3ccccc13)c1ccccc1S2`, for which the growth in the assay on EKVX NSCLC was 34.8%; in the assay on SN12C renal, 33.9%; in the assay on UO-31 renal, 50.4%; with TK-10 renal it was 71.3%; in the assay with ACHN renal it was 39.9%; in the assay with CAKI-1 renal, 38.5%. Besides, the growth was 10.8% with A498 renal; 19% in the assay with CCRF-CEM leukemia; 30.5% with MOLT-4 leukemia; 34.4% in the assay on SR leukemia; 21.3% with RPMI-8226 leukemia; 52.4% with OVCAR-8 ovarian. Further, the growth is 63.1% in the assay on OVCAR-5 ovarian; 59.5% in the assay on OVCAR-4 ovarian; 40.2% in the assay on IGROV1 ovarian; 37.5% in the assay on OVCAR-3 ovarian; 37.8% in the assay on HS 578T breast; 29.9% in the assay with T-47D breast.

For `C/C(=N/NC(N)=S)c1ccc(Nc2nc(SCC(C)C)nc(-c3ccc(F)cc3)c2C#N)cc1`, the growth in the assay with EKVX NSCLC is -0.0417% (active); in the assay on SN12C renal it was 12.7%; with UO-31 renal, 0.28% (active); in the assay on TK-10 renal, 8.09% (active); in the assay with ACHN renal, 12.5%; with CAKI-1 renal it was -9.45% (active). Moreover, the growth was 15.9% in the assay on A498 renal; 51.7% in the assay on CCRF-CEM leukemia; 44.4% in the assay with MOLT-4 leukemia; 42.8% in the assay with SR leukemia; 34.2% with RPMI-8226 leukemia; -3.63% (active) with OVCAR-8 ovarian. Moreover, the growth in the assay with OVCAR-5 ovarian is 29.2%; with OVCAR-4 ovarian, 26.5%; in the assay on SK-OV-3 ovarian, 28.9%; with IGROV1 ovarian, 21.2%; with HS 578T breast, 4% (active); in the assay with NCI/ADR-RES ovarian, -14.6% (active). Moreover, the growth in the assay on T-47D breast is 21.6%.

For `Cc1ccccc1NC(=O)/C=C/c1ccc(OCCOc2ccc3c(C)cc(=O)oc3c2)cc1`, the growth in the assay on EKVX NSCLC is 107%; with SN12C renal, 91.5%; with UO-31 renal, 99.6%; in the assay with TK-10 renal it was 132%; in the assay with ACHN renal, 89.4%; in the assay on CAKI-1 renal, 95.1%. The growth in the assay with A498 renal was 81.3%; in the assay on CCRF-CEM leukemia it was 95.7%; with MOLT-4 leukemia it was 93.2%; in the assay on SR leukemia it was 61.3%; in the assay with RPMI-8226 leukemia it was 94%; in the assay with OVCAR-8 ovarian, 64.9%. For the same compound, the growth in the assay on OVCAR-5 ovarian was 103%; in the assay on OVCAR-4 ovarian, 75.5%; in the assay on SK-OV-3 ovarian it was 77.6%; in the assay with IGROV1 ovarian, 103%; with HS 578T breast, 61.2%; in the assay with NCI/ADR-RES ovarian, 84.6%. Also, the growth with T-47D breast is 84.1%.

As for `COc1cc(-c2nc3ccc(-c4nnc(SCC(=O)Nc5ccc(C(=O)/C=C/c6ccc(Cl)cc6)cc5)o4)cc3[nH]2)cc(OC)c1OC`, the growth is 99.5% in the assay with EKVX NSCLC; 90.4% in the assay on SN12C renal; 84% in the assay on UO-31 renal; 120% with TK-10 renal; 96.8% in the assay with ACHN renal; 97.2% with CAKI-1 renal. For the same compound, the growth with A498 renal was 83.2%; in the assay with CCRF-CEM leukemia, 81.6%; in the assay with MOLT-4 leukemia, 79.5%; with SR leukemia it was 60.4%; in the assay on RPMI-8226 leukemia, 57.2%; in the assay on OVCAR-8 ovarian it was 92.5%. The growth was 99.2% in the assay on OVCAR-5 ovarian; 100% in the assay with OVCAR-4 ovarian; 81.6% in the assay with IGROV1 ovarian; 87.9% in the assay with HS 578T breast; 106% with NCI/ADR-RES ovarian; 80.4% with T-47D breast.

With `COc1ccc(NC2=CC(=O)C(C)=C(C)C2=O)cc1`, the growth in the assay on EKVX NSCLC was 78.8%; in the assay with SN12C renal it was 86.4%; in the assay on UO-31 renal, 81.2%; in the assay with TK-10 renal it was 156%; with ACHN renal, 96.1%; with CAKI-1 renal it was 93.5%. Also, the growth with A498 renal is 84.4%; in the assay with CCRF-CEM leukemia, 70.1%; in the assay on MOLT-4 leukemia, 75.6%; in the assay on SR leukemia, 82.3%; with RPMI-8226 leukemia it was 73.3%; with OVCAR-8 ovarian it was 79.1%. In addition, the growth in the assay on OVCAR-5 ovarian is 109%; in the assay on OVCAR-4 ovarian, 43.8%; in the assay on IGROV1 ovarian it was 89.3%; in the assay on OVCAR-3 ovarian it was 9.94% (active); in the assay on HS 578T breast it was 110%; with T-47D breast, 67.5%.

On to `N#Cc1c(-c2ccc(Cl)cc2)nc(SCc2ccc([N+](=O)[O-])cc2)nc1N1CCNCC1`, for which the growth was 51.9% with EKVX NSCLC; 1.59% (active) in the assay with SN12C renal; 22.4% with UO-31 renal; 77.4% in the assay with TK-10 renal; -67.4% (active) with ACHN renal; 13.6% in the assay on CAKI-1 renal. Further, the growth was 44.7% in the assay on A498 renal; -14% (active) in the assay with CCRF-CEM leukemia; -27% (active) with MOLT-4 leukemia; -43.3% (active) in the assay on SR leukemia; -24.5% (active) in the assay on RPMI-8226 leukemia; -81.6% (active) in the assay on OVCAR-8 ovarian. The growth in the assay on OVCAR-5 ovarian is 3.39% (active); in the assay on OVCAR-4 ovarian, 26.9%; with SK-OV-3 ovarian it was 111%; with IGROV1 ovarian, -1.76% (active); in the assay on HS 578T breast, 52.1%; with NCI/ADR-RES ovarian, 8.72% (active). Besides, in the assay on T-47D breast, the growth is -9.43% (active).

Take `CCOc1ccc([C@H]2C(C(=O)c3ccc(Cl)cc3)C3(N[C@@H]2c2ccccc2)C(=O)Nc2ccc(Br)cc23)cc1` (some centres undefined): the growth in the assay on EKVX NSCLC was 33.6%; in the assay with SN12C renal, 6.51% (active); in the assay with UO-31 renal it was 32.7%; with TK-10 renal, 53.4%; in the assay with ACHN renal, 10.7%; in the assay on CAKI-1 renal it was 31.8%. In addition, the growth in the assay on A498 renal is 46.7%; in the assay on CCRF-CEM leukemia it was 34.9%; in the assay on MOLT-4 leukemia, 2.38% (active); in the assay on SR leukemia, -24% (active); in the assay with RPMI-8226 leukemia, 23.5%; in the assay on OVCAR-8 ovarian, 38%. Further, the growth was 51.2% with OVCAR-5 ovarian; 45.5% with OVCAR-4 ovarian; 58.6% in the assay on SK-OV-3 ovarian; 13.5% in the assay on IGROV1 ovarian; 46.1% in the assay on HS 578T breast; 64.7% in the assay with NCI/ADR-RES ovarian. Further, in the assay on T-47D breast, the growth was 31.4%.

As to `CNC(=O)c1cc(-c2ccc(NC(=O)Nc3ccc(N4CCOCC4)c(C(F)(F)F)c3)cc2)nc2cccnc12`, the growth in the assay on EKVX NSCLC is 76.6%; in the assay on SN12C renal it was 41.6%; in the assay with UO-31 renal, 43.2%; in the assay with TK-10 renal, 156%; in the assay on ACHN renal, 50.8%; with CAKI-1 renal, 64%. Besides, the growth with A498 renal was 79.9%; with CCRF-CEM leukemia it was 40.5%; in the assay on MOLT-4 leukemia, 34.6%; in the assay on SR leukemia, 13.6%; in the assay on RPMI-8226 leukemia, 9.25% (active); in the assay on OVCAR-8 ovarian it was 49.9%. Besides, the growth is 91.4% in the assay on OVCAR-5 ovarian; 49.3% with OVCAR-4 ovarian; 93.4% with SK-OV-3 ovarian; 57.5% in the assay on IGROV1 ovarian; 32.2% with HS 578T breast; 68.6% in the assay with NCI/ADR-RES ovarian. The growth with T-47D breast was 39.6%.
